# USP17 block: inhibitors of human USP17 deubiquitinase. A8MUK1. AID 1645855. 6.5% of 47,000 active. inhibition, % at 50 µM. purified USP17, Ub-rhodamine cleavage fluorescence, 3 h
# Target sequence (A8MUK1 whole entry, looked up): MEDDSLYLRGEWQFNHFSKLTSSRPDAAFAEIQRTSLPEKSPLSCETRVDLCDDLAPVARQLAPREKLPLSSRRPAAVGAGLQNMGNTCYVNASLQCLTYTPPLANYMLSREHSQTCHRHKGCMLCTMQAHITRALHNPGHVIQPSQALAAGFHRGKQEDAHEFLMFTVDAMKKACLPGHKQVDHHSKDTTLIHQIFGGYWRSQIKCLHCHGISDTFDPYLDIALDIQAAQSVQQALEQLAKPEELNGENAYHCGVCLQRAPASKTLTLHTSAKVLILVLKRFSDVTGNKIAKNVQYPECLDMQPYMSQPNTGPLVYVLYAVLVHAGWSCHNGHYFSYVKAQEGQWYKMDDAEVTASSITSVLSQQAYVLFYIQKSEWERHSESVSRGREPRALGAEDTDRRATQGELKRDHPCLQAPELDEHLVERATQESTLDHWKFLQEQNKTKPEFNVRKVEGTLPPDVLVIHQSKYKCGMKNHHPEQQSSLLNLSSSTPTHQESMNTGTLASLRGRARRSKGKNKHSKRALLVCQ
# USP28 inh: human USP28 deubiquitinase inhibition. Q96RU2. purified USP28, Ub-rhodamine cleavage fluorescence, 30 min. inhibition, % at 25 µM. 3% of 47,000 active. AID 1645857
# USP30 block: inhibitors of human USP30 deubiquitinase | Q70CQ3 | purified USP30, Ub-rhodamine cleavage fluorescence | inhibition, % at 25 µM | 5.3% of 47,000 active
# Hits are given with their value; - = inactive; . = no result shown. An excerpt weighted towards active compounds, which were near 11% of everything screened. Cut-off read from the data, not from the text of the source: active = inhibition above about 30%; inactive = the rest.
SMILES,USP17 block,USP28 inh,USP30 block
Cc1c(-c2noc(-c3ccncc3)n2)nnn1-c1ccccc1,-,-,31
COc1ccc(C(=O)Nc2ccc3c(c2)NC2CCCCC32)cc1 (configuration not stated),-,-,-
CC(C)c1nc2c(c(=O)c3ccccc3n2C)c(=O)n1CCc1ccccc1,-,35.0,49.7
Cc1noc2nc(C)n(CC(=O)NCc3ccccc3Cl)c(=O)c12,-,-,-
O=C(NCCS(=O)(=O)N1CCN(c2ncccn2)CC1)c1cccc(Cl)c1,-,-,-
O=C(NC1CCC1)c1ccc2nnc(C3CCN(Cc4ccccc4)C3)n2c1 (configuration not stated),-,-,-
Cn1c(=O)c2c(nc3n(-c4ccc(F)cc4)c(-c4ccc(Br)cc4)cn23)n(C)c1=O,-,-,-
COc1ccc(Nc2ncnc3c2c(-c2ccccc2)cn3-c2ccc(F)cc2)cc1Cl,-,-,-
COc1ccccc1-c1c(C)nn2c(SCC(=O)N3CCOCC3)cc(C)nc12,-,-,-
Cc1cc(N2CC(C)OC2=O)nc(C2CCN(C(=O)C(C)(C)C)CC2)n1 (configuration not stated),-,-,-
COc1cc(C2C3=C(CC(c4ccco4)CC3=O)Nc3ccccc3N2C(=O)CCC(=O)O)cc(OC)c1OC (configuration not stated),-,-,-
CCOc1cc2[nH]c(=O)n(CCCC(=O)N3CCC(N4CCCCC4)CC3)c(=O)c2cc1OCC,-,-,-
Cc1ccc(NC(=O)C2CCN(C(=O)c3cc(-c4ccncc4)n[nH]3)CC2)cc1Cl,63,37,63
Nc1nc(N)nc(CN2CCCC2c2nc3ccccc3s2)n1 (configuration not stated),-,-,-
O=C(Nc1ccc2sccc2c1)c1ccc2ncsc2c1,-,-,-
Cc1cc(N2CC(C)OC2=O)nc(C2CCN(C(=O)OC(C)(C)C)CC2)n1 (configuration not stated),-,-,35.1
C[C@H]1CCCC(=O)CCCCCc2cc(OCc3ccccc3)cc(O)c2C(=O)O1,-,-,32
CN(C)C(=O)N1CCC2(CC1)CNCc1ccccc12,.,-,-
Cc1nc(CN2CCCC2Cn2cncn2)oc1C (configuration not stated),-,-,-
O=C(Nc1nccn(-c2ccc(F)c(Cl)c2)c1=O)c1ccccn1,-,-,-
Cc1ccc(NC2c3ccccc3C(=O)N2c2ccccn2)cc1 (configuration not stated),-,-,-
COc1ccc(-c2nn(-c3ccccc3)c3[nH]c(=O)c(CNc4ccc5c(c4)OCCO5)cc23)cc1OC,43.5,-,-
O=C(CCCn1c(=O)[nH]c2cc(Cl)ccc2c1=O)N1CCc2ccccc2C1,55,-,-
COc1ccc(NC(=O)Cn2cc(C(=O)c3ccccc3)c(=O)c3cc4c(cc32)OCCO4)cc1OC,-,-,-
CCc1ccc(NC(=O)Cn2c(=O)n(Cc3ccccc3)c(=O)c3nn(CC)cc32)cc1,73.4,-,77.7
SMILES,USP17 block,USP28 inh,USP30 block
COc1cccc(NC(=O)c2cc(-c3ccccc3)n[nH]2)c1,-,-,-
O=C1N(CC2CC2)CCN1c1ccc2c(c1)CCC2,-,34,-
Cc1cc(C)c(-c2noc(C)n2)c(NC(=O)c2ccc(F)c(F)c2)n1,-,-,-
CC1(C(=O)N2CCN(S(=O)(=O)c3ccccc3C#N)CC2)Cc2ccccc2C(=O)O1 (configuration not stated),-,-,-
COC(=O)c1ccc(NC(=O)CSc2nnc(-c3ccc(O)cc3)n2Cc2ccco2)cc1,-,-,84.0
O=C(NC1CCCCC1)c1cc2c(cn1)[nH]c1ccccc12,-,59,-
Cc1ncsc1CN1CC[C@H]2C[C@H](C(=O)NC3CC3)O[C@@H]2C1,-,.,.
Cc1cnnn1-c1ccc(C(=O)Nc2ccccc2Cl)cc1,-,.,.
CCOC(=O)c1c(C)nc2c(c1-c1ccccc1)C(=O)CC(C)(C)C2,-,-,-
O=C(Nc1cccc(C(F)(F)F)c1)N1CCCn2c(nc3ccccc32)C1,37,32,79
Brc1cccc(/C=C/c2nc3ccccc3o2)c1,-,-,-
CC1CC(=O)N(Cc2ccc([N+](=O)[O-])cc2)c2ccccc2S1 (configuration not stated),-,62,33
Cc1nc(-c2ccnn2C)cc(C2CCN(S(C)(=O)=O)CC2)n1,-,-,-
O=C(COC(=O)c1ccc2ncsc2c1)Nc1ccccc1F,61,-,-
Cc1cc(C)cc(CN2CCN(c3ccc4c(c3)CCC4)C2=O)c1,-,-,-
COc1ccc(-c2ncc3c(=O)n(CC(=O)NC4CC4)c(=O)n(C)c3n2)cc1,-,-,-
O=C(CN(c1cc(C(F)(F)F)ccc1Cl)S(=O)(=O)c1ccccc1)NCc1ccccn1,-,-,-
CC1CCC(Nc2ncnc3c2CN(C2CCNCC2)C(=O)CN3C)CC1 (configuration not stated),-,-,-
CCc1cnc(N2C[C@H]3C[C@H](C(=O)N4CCN(C)CC4)[C@@H](C2)O3)nc1,-,-,-
O=C(COC(=O)C1(c2ccc(Cl)cc2)CCCC1)c1ccc2c(c1)OCCO2,-,-,-
O=C(COC(=O)C(c1ccccc1)c1ccccc1)NCc1ccccc1,-,-,33.7
O=C(CCCn1c(=O)[nH]c2ccc(Br)cc2c1=O)N1CCc2ccccc2C1,-,-,31
CCn1c(=O)c(CCC(=O)N2CCN(c3ccc(F)cc3)CC2)nc2c(C)nn(-c3ccccc3)c21,-,-,-
COc1ccc(-c2nn(-c3ccccc3)cc2/C=C(/C#N)c2ccccc2)cc1OC,-,-,-
O=C(c1ccco1)[C@H]1C(c2ccc(Cl)cc2)=NO[C@]12C(=O)Nc1ccccc12,-,-,-
SMILES,USP17 block,USP28 inh,USP30 block
Cc1cc(C)n(-c2ccnc(N3CCC(C(=O)NC4CC4)CC3)n2)n1,-,-,-
COc1ccc(CNc2c(S(=O)(=O)c3ccccc3)cnc3ccccc23)cc1,-,-,35
CSc1nc2ncn(CC(=O)Nc3cccc(Cl)c3)c(=O)c2s1,60,-,-
O=C1CC(c2cc(F)ccc2F)c2cc3c(cc2N1)OCCO3 (configuration not stated),-,-,-
O=C(CCc1nc(CSc2nnc(-c3ccco3)o2)no1)Nc1ccc(Cl)cc1,-,-,-
COc1cn(-c2ccc(F)cc2)nc1C(=O)Nc1ccc(F)c(F)c1,35,-,32
COc1ccc(CC(=O)Nc2cc(=O)[nH]c3nc(-c4ccco4)nn23)cc1,33.9,-,-
Cc1ccc(C(C(=O)NCc2ccc3c(c2)OCO3)N(C(=O)c2ccc3c(c2)OCCO3)c2cc(C)cc(C)c2)cc1 (configuration not stated),-,-,-
O=S(=O)(c1ccccc1)N1CCc2nc3ccccc3n2CC1,-,-,-
CCOC(=O)c1nc(Cn2c(C(F)(F)F)nc3ccccc32)no1,-,.,.
Cc1ccc(-c2ccc(C#N)c(SCc3ccccc3)n2)cc1,-,-,-
C[C@H](NC(=O)c1cccs1)c1nnc2ccccn12,-,-,30
CCc1nnc(-c2ccc(=O)n(CC(=O)N3CCN(c4cc(C)ccc4C)CC3)c2)o1,-,-,-
O=C(c1ccnnc1)N1CCCC1c1ncc(Cc2ccc(F)cc2)o1 (configuration not stated),-,-,-

# Screening data deposited in PubChem BioAssay by Buhrlage Lab, Dana-Farber Cancer Institute and Novartis Institutes for BioMedical Research (Cambridge, Mass).
